According to ChEMBL document CHEMBL4513146, “CO-ADD screening of Karazin Kharkiv National University (Ukraine) compounds”:
Measured potencies and affinities stand elsewhere.

Key:
Klebsiella pneumoniae = settings: Concentration 32 ug.mL-1;; ASSAY_TEST Inhibition of Bacterial Growth; detection method Absorption (OD600); MEDIA CAMHB; plate type 384well; NBS; CORNING #3640; time 18 hr
Candida albicans = settings: Concentration 32 ug.mL-1; ASSAY_TEST Inhibition of Fungal Growth; detection method Absorption (OD530)
Cryptococcus neoformans = settings: Concentration 32 ug.mL-1; ASSAY_TEST Inhibition of Fungal Growth; detection method Resazurin; Absorption (OD600-OD570); plate type 384well; NBS; CORNING #3640

CCCCOc1ccc(-c2cc3c4nnc(SCC(=O)Nc5ccc(C)c(F)c5)n4ccn3n2)cc1
Inhibition (Klebsiella pneumoniae): 6.88%
Inhibition (Candida albicans): 11.03%
Inhibition (Cryptococcus neoformans): -15.89%

COc1ccc(C)cc1NC(=O)Cn1nc2ccc(SCc3ccc(Cl)cc3)nn2c1=O
Inhibition (Klebsiella pneumoniae): -0.56%
Inhibition (Candida albicans): 31.09%
Inhibition (Cryptococcus neoformans): -20.73%

COC(=O)c1ccccc1NC(=O)Cn1nc2c3cc(-c4ccc(Cl)cc4)nn3ccn2c1=O
Inhibition (Klebsiella pneumoniae): 3.97%
Inhibition (Candida albicans): 0.23%
Inhibition (Cryptococcus neoformans): -15.71%

COc1ccc(-c2cc3c4nnc(SCC(=O)NCc5ccccc5)n4ccn3n2)cc1
Inhibition (Klebsiella pneumoniae): -10.83%
Inhibition (Candida albicans): 19.83%
Inhibition (Cryptococcus neoformans): -19.87%

Cc1ccc(N(CC(=O)OC(C)(C)C)S(=O)(=O)c2cccn3cnnc23)cc1
Inhibition (Klebsiella pneumoniae): 9.31%
Inhibition (Candida albicans): 3.93%
Inhibition (Cryptococcus neoformans): -6.45%

O=C(CSc1nnc2ccc(C(=O)Nc3cccc(F)c3)cn12)Nc1ccc(F)c(F)c1
Inhibition (Klebsiella pneumoniae): 2.94%
Inhibition (Candida albicans): 5.97%
Inhibition (Cryptococcus neoformans): -3.04%

CC(=O)Nc1ccc(NC(=O)CSc2nc3ccccc3n3cnnc23)cc1
Inhibition (Klebsiella pneumoniae): 2.19%
Inhibition (Candida albicans): 32.46%
Inhibition (Cryptococcus neoformans): -15.75%

COc1cccc(CN(c2ccccc2)S(=O)(=O)c2ccc3nncn3c2)c1
Inhibition (Klebsiella pneumoniae): 0.32%
Inhibition (Candida albicans): 2.69%
Inhibition (Cryptococcus neoformans): -7.16%

O=c1c2sccc2n2c(SCc3cccc(C(F)(F)F)c3)nnc2n1Cc1ccc(F)cc1
Inhibition (Klebsiella pneumoniae): 10.74%
Inhibition (Candida albicans): 2.55%
Inhibition (Cryptococcus neoformans): -25.66%

CC(=O)c1ccc(NC(=O)Cn2c(=O)c3nnc(C(C)C)n3c3ccccc32)cc1
Inhibition (Klebsiella pneumoniae): 9.51%
Inhibition (Candida albicans): 0.56%
Inhibition (Cryptococcus neoformans): -14.82%

N#CCn1nc2n(CCC(=O)NC3CCCCC3)c(=O)c3ccccc3n2c1=O
Inhibition (Klebsiella pneumoniae): 0.53%
Inhibition (Candida albicans): 1.95%
Inhibition (Cryptococcus neoformans): 1.45%

COc1cccc(-n2ccn3c(SCC(=O)N4CCN(c5ccc(F)cc5)CC4)nnc3c2=O)c1
Inhibition (Klebsiella pneumoniae): 8.66%
Inhibition (Candida albicans): 0.06%
Inhibition (Cryptococcus neoformans): -10.47%

Cc1c(Cl)cccc1-n1ccn2c(=O)n(Cc3cccc(F)c3)nc2c1=O
Inhibition (Klebsiella pneumoniae): 6.93%
Inhibition (Candida albicans): 10.08%
Inhibition (Cryptococcus neoformans): -17.54%

CCc1ccccc1NC(=O)Cn1nc2n(CCC(C)C)c(=O)c3sccc3n2c1=O
Inhibition (Klebsiella pneumoniae): 0.67%
Inhibition (Candida albicans): 8.44%
Inhibition (Cryptococcus neoformans): -17.68%

COc1ccc2[nH]cc(C(=O)CSc3nnc4c(=O)n(-c5ccc(C)c(C)c5)ccn34)c2c1
Inhibition (Klebsiella pneumoniae): 2.12%
Inhibition (Candida albicans): 0.06%
Inhibition (Cryptococcus neoformans): -6.08%

CCc1ccc(N(Cc2ccccc2Cl)S(=O)(=O)c2cccn3c(C)nnc23)cc1
Inhibition (Klebsiella pneumoniae): 4.84%
Inhibition (Candida albicans): 5.69%
Inhibition (Cryptococcus neoformans): -4.25%

COC(=O)c1ccc(NC(=O)Cn2nc3ccc(SCc4ccc(Cl)cc4)nn3c2=O)cc1
Inhibition (Klebsiella pneumoniae): 3.21%
Inhibition (Candida albicans): 46.24%
Inhibition (Cryptococcus neoformans): -5.53%

Cc1ccc(F)cc1NC(=O)CSc1nc2ccccc2n2c(C)nnc12
Inhibition (Klebsiella pneumoniae): 10%
Inhibition (Candida albicans): 1.14%
Inhibition (Cryptococcus neoformans): -19.09%

CCCc1nnc2c(=O)n(CC(=O)N3CCCc4ccccc43)c3ccccc3n12
Inhibition (Klebsiella pneumoniae): 7.45%
Inhibition (Candida albicans): 0.04%
Inhibition (Cryptococcus neoformans): -21.26%

Cc1ccc(CN(c2cccc(F)c2)S(=O)(=O)c2ccc3nnc(C)n3c2)cc1
Inhibition (Klebsiella pneumoniae): -4.46%
Inhibition (Candida albicans): 1.78%
Inhibition (Cryptococcus neoformans): -8.87%

O=c1c2sccc2n2c(=O)n(Cc3ccccc3Cl)nc2n1CCc1ccccc1
Inhibition (Klebsiella pneumoniae): 12.78%
Inhibition (Candida albicans): 2.07%
Inhibition (Cryptococcus neoformans): -28.45%

Cc1ccc(-c2ccc3nn(CC(=O)N4CCN(c5ccc(F)cc5)CC4)c(=O)n3n2)cc1C
Inhibition (Klebsiella pneumoniae): 1.03%
Inhibition (Candida albicans): 7.38%
Inhibition (Cryptococcus neoformans): -10.89%

CCOC(=O)c1ccc(NC(=O)Cn2nc3ccc(Sc4ccccc4)nn3c2=O)cc1
Inhibition (Klebsiella pneumoniae): 5.75%
Inhibition (Candida albicans): 4.06%
Inhibition (Cryptococcus neoformans): -9.53%

Cc1ccc(Sc2nccn3c(=O)n(CC(=O)Nc4cc(Cl)ccc4C)nc23)c(C)c1
Inhibition (Klebsiella pneumoniae): -1.75%
Inhibition (Candida albicans): 4.75%
Inhibition (Cryptococcus neoformans): -16.92%

CC(C)n1c(=O)c2ccc(C(=O)NC3CCCC3)cc2n2c(=O)n(Cc3cccc(C(F)(F)F)c3)nc12
Inhibition (Klebsiella pneumoniae): 13.79%
Inhibition (Candida albicans): 1.19%
Inhibition (Cryptococcus neoformans): -23.89%

COc1ccc(CCn2c(=O)c3sccc3n3c(=O)n(Cc4c(F)cccc4Cl)nc23)cc1OC
Inhibition (Klebsiella pneumoniae): 4.92%
Inhibition (Candida albicans): -1.61%
Inhibition (Cryptococcus neoformans): -23.43%

COc1cc(OC)c(NC(=O)Cn2nc3c(Oc4ccccc4)nccn3c2=O)cc1Cl
Inhibition (Klebsiella pneumoniae): -10.94%
Inhibition (Candida albicans): 2.58%
Inhibition (Cryptococcus neoformans): -9.36%

Cc1c(Cl)cccc1-n1ccn2c(=O)n(Cc3ccc(F)cc3)nc2c1=O
Inhibition (Klebsiella pneumoniae): -1.56%
Inhibition (Candida albicans): 6.3%
Inhibition (Cryptococcus neoformans): -16.32%

CC(C)(C)NC(=O)Cn1nc2n(Cc3cccs3)c(=O)c3sccc3n2c1=O
Inhibition (Klebsiella pneumoniae): 3.31%
Inhibition (Candida albicans): -0.71%
Inhibition (Cryptococcus neoformans): -8.9%

Cc1ccccc1Oc1nccn2c(=O)n(CC(=O)Nc3cc(Cl)ccc3Cl)nc12
Inhibition (Klebsiella pneumoniae): 4.89%
Inhibition (Candida albicans): 2.23%
Inhibition (Cryptococcus neoformans): -9.52%

CSc1cccc(NC(=O)Cn2nc3c(Oc4cc(C)cc(C)c4)nccn3c2=O)c1
Inhibition (Klebsiella pneumoniae): 7.88%
Inhibition (Candida albicans): 2.48%
Inhibition (Cryptococcus neoformans): -9.76%

O=C(Cn1nc2c3cc(F)ccc3ncn2c1=O)Nc1ccc2c(c1)OCO2
Inhibition (Klebsiella pneumoniae): 1.07%
Inhibition (Candida albicans): 3.33%
Inhibition (Cryptococcus neoformans): -3.11%

Cc1ccc(-c2cc3c4nn(CC(=O)Nc5ccccc5Cl)c(=O)n4ccn3n2)cc1
Inhibition (Klebsiella pneumoniae): 2.6%
Inhibition (Candida albicans): 0.36%
Inhibition (Cryptococcus neoformans): -23.03%

COc1ccc(Cn2nc3ccc(-c4ccc(Cl)cc4)nn3c2=O)cc1F
Inhibition (Klebsiella pneumoniae): 16.23%
Inhibition (Candida albicans): 0.27%
Inhibition (Cryptococcus neoformans): -15.51%

COc1cc(NC(=O)CSc2nnc3c(=O)n(-c4cccc(F)c4)ccn23)cc(OC)c1
Inhibition (Klebsiella pneumoniae): 4.95%
Inhibition (Candida albicans): 13.47%
Inhibition (Cryptococcus neoformans): -8.34%

O=C(Cn1nc2c(Sc3ccccc3)nccn2c1=O)Nc1cccc(Cl)c1F
Inhibition (Klebsiella pneumoniae): 13.46%
Inhibition (Candida albicans): 0.76%
Inhibition (Cryptococcus neoformans): -9.38%

O=C(Cn1nc2c(N3CCOCC3)nccn2c1=O)NCc1ccccc1Cl
Inhibition (Klebsiella pneumoniae): 10.56%
Inhibition (Candida albicans): 3.88%
Inhibition (Cryptococcus neoformans): -5.18%

O=C(Cn1nc2c(SCc3ccccc3)nccn2c1=O)NCc1ccc(Cl)cc1
Inhibition (Klebsiella pneumoniae): -3.05%
Inhibition (Candida albicans): 1.33%
Inhibition (Cryptococcus neoformans): -17.24%

Cc1ccc(-c2ccc3nn(CC(=O)Nc4ccc(C#N)cc4)c(=O)n3n2)cc1C
Inhibition (Klebsiella pneumoniae): 8.41%
Inhibition (Candida albicans): 3.47%
Inhibition (Cryptococcus neoformans): -12.02%

Cc1ccc(-c2ccc3nnc(CCC(=O)NCc4cccc(Br)c4)n3n2)cc1C
Inhibition (Klebsiella pneumoniae): -2.24%
Inhibition (Candida albicans): 4.88%
Inhibition (Cryptococcus neoformans): -4.39%

COc1cccc(Oc2nccn3c(=O)n(CC(=O)Nc4ccc(OC)c(Cl)c4)nc23)c1
Inhibition (Klebsiella pneumoniae): 9.28%
Inhibition (Candida albicans): 1.52%
Inhibition (Cryptococcus neoformans): -8.33%

Cc1ccc(NC(=O)Cn2nc3c(Oc4cccc(C)c4C)nccn3c2=O)c(Br)c1
Inhibition (Klebsiella pneumoniae): 10.09%
Inhibition (Candida albicans): -2.33%
Inhibition (Cryptococcus neoformans): -8.9%

COc1ccccc1NC(=O)Cn1c(=O)c2nnc(C(C)C)n2c2ccccc21
Inhibition (Klebsiella pneumoniae): 6.56%
Inhibition (Candida albicans): -0.06%
Inhibition (Cryptococcus neoformans): -9.5%

COc1cc(NC(=O)C(C)Sc2nnc3c(=O)n(-c4ccc(F)cc4)ccn23)cc(OC)c1 (stereo not given)
Inhibition (Klebsiella pneumoniae): 6.23%
Inhibition (Candida albicans): 7.68%
Inhibition (Cryptococcus neoformans): -7.14%

CCc1ccccc1NC(=O)Cn1nc2cc(C)nc(Nc3ccc(F)cc3)n2c1=O
Inhibition (Klebsiella pneumoniae): 9.33%
Inhibition (Candida albicans): 29.91%
Inhibition (Cryptococcus neoformans): -17.34%

Cc1cc(C)c(NC(=O)Cn2nc3c4cc(-c5ccc(C)c(C)c5)nn4ccn3c2=O)c(C)c1
Inhibition (Klebsiella pneumoniae): 5.52%
Inhibition (Candida albicans): -0.89%
Inhibition (Cryptococcus neoformans): -17.51%

Cc1ccc(N(Cc2ccc(F)cc2)S(=O)(=O)c2ccc3nnc(C)n3c2)cc1
Inhibition (Klebsiella pneumoniae): 5.71%
Inhibition (Candida albicans): 1.54%
Inhibition (Cryptococcus neoformans): -13.44%

CC(C)(C)Sc1ccc2nn(CC(=O)Nc3ccccc3C(F)(F)F)c(=O)n2n1
Inhibition (Klebsiella pneumoniae): 13.7%
Inhibition (Candida albicans): 0.56%
Inhibition (Cryptococcus neoformans): -20.81%

O=C(CSc1nnc2c(=O)n(-c3ccccc3)ccn12)Nc1ccc(Cl)cc1
Inhibition (Klebsiella pneumoniae): 8.54%
Inhibition (Candida albicans): 0.98%
Inhibition (Cryptococcus neoformans): -17.38%

Cc1ccc(-n2ccn3c(SCC#N)nnc3c2=O)cc1C
Inhibition (Klebsiella pneumoniae): 10.69%
Inhibition (Candida albicans): 1.05%
Inhibition (Cryptococcus neoformans): -5.76%

COc1ccc(C(=O)CSc2nnc3c(=O)n(-c4ccc(Br)cc4)ccn23)cc1
Inhibition (Klebsiella pneumoniae): 6.12%
Inhibition (Candida albicans): 4.09%
Inhibition (Cryptococcus neoformans): -7.3%

Cc1ccc(C)c(NC(=O)Cn2nc3c(Sc4ccccc4)nccn3c2=O)c1
Inhibition (Klebsiella pneumoniae): 3.53%
Inhibition (Candida albicans): 1.24%
Inhibition (Cryptococcus neoformans): -8.99%

COc1cc(NC(=O)Cn2nc3ccc(C(=O)NCc4ccccc4)cn3c2=O)cc(OC)c1OC
Inhibition (Klebsiella pneumoniae): 1.38%
Inhibition (Candida albicans): 5.58%
Inhibition (Cryptococcus neoformans): -8.4%

O=C(Cn1nc2ccc(SC3CCCCC3)nn2c1=O)Nc1ccc2c(c1)CCC2
Inhibition (Klebsiella pneumoniae): 11.52%
Inhibition (Candida albicans): 2.83%
Inhibition (Cryptococcus neoformans): -22.07%

CCC(Sc1nnc2c(=O)n(-c3ccc(C)c(C)c3)ccn12)C(=O)Nc1ccccc1C (stereo not given)
Inhibition (Klebsiella pneumoniae): 15.08%
Inhibition (Candida albicans): 1%
Inhibition (Cryptococcus neoformans): -9.85%

CCc1ccc(NC(=O)Cn2nc3c(Sc4ccccc4)nccn3c2=O)cc1
Inhibition (Klebsiella pneumoniae): 6.05%
Inhibition (Candida albicans): 4.46%
Inhibition (Cryptococcus neoformans): -8.51%

CC(C)c1ccc(NC(=O)CSc2nc3ccccc3n3cnnc23)cc1
Inhibition (Klebsiella pneumoniae): 3.82%
Inhibition (Candida albicans): 7.46%
Inhibition (Cryptococcus neoformans): -15.4%

C=Cc1ccc(CN(c2ccc3c(c2)OCO3)S(=O)(=O)c2ccc3nncn3c2)cc1
Inhibition (Klebsiella pneumoniae): 11.26%
Inhibition (Candida albicans): 1.71%
Inhibition (Cryptococcus neoformans): -6.68%

COC(=O)c1ccc(CN(c2cccc(F)c2)S(=O)(=O)c2ccc3nncn3c2)o1
Inhibition (Klebsiella pneumoniae): 8.3%
Inhibition (Candida albicans): 2.51%
Inhibition (Cryptococcus neoformans): -7.35%

COc1ccc(-c2cc3c4nn(CC(=O)NCc5ccccc5Cl)c(=O)n4ccn3n2)cc1
Inhibition (Klebsiella pneumoniae): 14.7%
Inhibition (Candida albicans): 1.1%
Inhibition (Cryptococcus neoformans): -29.87%
